About 83,000 compounds went through this panel and 20% of them were active in at least one assay; those are over-represented in the sample as a whole.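 The test compound was applied at a single concentration to cells in 96-well plates for 48 hours, and percent growth was recorded.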 Values without a mark were called inactive. Activity calls are given as the source filed them. The calls were made as follows: active = growth percent below 10; inactive = the rest.
Columns and labels:
Assay in all cases: NCI-60 one-dose screen, 48 h (100 = growth as untreated, 0 = no growth, -100 = all killed)
Conditions in all cases: 10 µM unless noted
NCI-H23 lung = tested on: NCI-H23 lung
NCI-H226 lung = tested on: NCI-H226 lung
NCI-H322M lung = tested on: NCI-H322M lung
HOP-62 NSCLC = tested on: HOP-62 NSCLC
NCI-H460 lung = tested on: NCI-H460 lung
HOP-92 NSCLC = tested on: HOP-92 NSCLC
NCI-H522 lung = tested on: NCI-H522 lung
A549/ATCC NSCLC = tested on: A549/ATCC NSCLC
786-0 renal = tested on: 786-0 renal
COLO 205 colon = tested on: COLO 205 colon
DU-145 prostate = tested on: DU-145 prostate
K-562 leukemia = tested on: K-562 leukemia
MALME-3M melanoma = tested on: MALME-3M melanoma
MDA-MB-231 breast = tested on: MDA-MB-231 breast
RXF 393 renal = tested on: RXF 393 renal
SF-268 CNS = tested on: SF-268 CNS
SF-295 CNS = tested on: SF-295 CNS
SF-539 CNS = tested on: SF-539 CNS
UACC-257 melanoma = tested on: UACC-257 melanoma
M14 melanoma = tested on: M14 melanoma

| SMILES | growth (NCI-H23 lung) | growth (NCI-H226 lung) | growth (NCI-H322M lung) | growth (HOP-62 NSCLC) | growth (NCI-H460 lung) | growth (HOP-92 NSCLC) | growth (NCI-H522 lung) | growth (A549/ATCC NSCLC) | growth (786-0 renal) | growth (COLO 205 colon) | growth (DU-145 prostate) | growth (K-562 leukemia) | growth (MALME-3M melanoma) | growth (MDA-MB-231 breast) | growth (RXF 393 renal) | growth (SF-268 CNS) | growth (SF-295 CNS) | growth (SF-539 CNS) | growth (UACC-257 melanoma) | growth (M14 melanoma) |
| --- | --- | --- | --- | --- | --- | --- | --- | --- | --- | --- | --- | --- | --- | --- | --- | --- | --- | --- | --- | --- |
| O=C(N/N=C/c1c(Cl)cccc1Cl)c1ccc(C(F)(F)F)nc1Nc1cccc(C(F)(F)F)c1 | -10.6% (active) | 14.2% | 1.62% (active) | 28.2% | 7.11% (active) | 7.35% (active) | -3.43% (active) | 18.6% | 8.61% (active) | -15.4% (active) | 11.4% | -7.07% (active) | 5.8% (active) | 11.3% | 40.8% | -2.71% (active) | 13.7% | 1.63% (active) | 7.6% (active) | 23.6% |
| COC(=O)Nc1ccc(-c2nc(-c3cccc(OC)c3)c(-c3ccnc(Br)c3)[nH]2)cc1 | 67.7% | 59.1% | 62.2% | 59.4% | 61.2% | 62.8% | 57.9% | 54.4% | 37.4% | 79.7% | 81.4% | 13.8% | 66.7% | 65.3% | -12.2% (active) | 76% | 9.58% (active) | 51.6% | 71.7% | 42.5% |
| O=C(CCN1C(=O)/C(=C/c2ccc(O)cc2)SC1=S)Nc1ccc(Cl)cc1 | 91.3% | 97.8% | 82.6% | 84.8% | 102% | 85.9% | 19.9% | 92.1% | 99.7% | 120% | 108% | 89.7% | 89.9% | 86.3% | 108% | 90.9% | 92.9% | 96.1% | 101% | 100% |
| Cc1c(C(=O)N[C@@H](Cc2ccccc2)C(=O)C(=O)NCc2ccc(F)cc2)[nH]c2ccccc2c1=O | 101% | 89% | 98.8% | 106% | 56.9% | 94.4% | 91.4% | 97.3% | 102% | -42.1% (active) | 105% | 84.2% | 102% | 100% | 103% | 97.4% | 105% | 101% | 101% | 103% |
| Cc1nn(-c2ccccc2)c2c1N=c1s/c(=C\c3ccc(C(F)(F)F)cc3)c(=O)n1CN2 | 51.1% | 61% | 75.7% | 87.7% | 53.8% | 56.4% | 40.5% | 5.73% (active) | 73.2% | 85.6% | 117% | 93.1% | 83.1% | 56.2% | 49.7% | 101% | 84% | 67.8% | -1.84% (active) | 69.4% |
| Cc1ccc2sc3c(NCCCN)nc4ccccc4c3c(=O)c2c1 | 79.9% | 93.5% | 69.2% | 69.1% | -54.2% (active) | 44.8% | 59.4% | 43.5% | 76.7% | -42.9% (active) | 15.4% | -37.7% (active) | 104% | -14.6% (active) | 71.4% | 65.1% | 88% | 58% | 101% | 15% |
| CCCCCCCCCCCCCCCCCC1OCC(COC(=O)O[C@]2(CC)C(=O)OCc3c2cc2n(c3=O)Cc3cc4ccccc4nc3-2)O1 (stereo partly specified) | 75.4% | 75.4% | 101% | 53% | 31.4% | 92.6% | 82.6% | 78.5% | 86.7% | 79.3% | 76% | 88.4% | 101% | 93.1% | 89.4% | 45.7% | 23.4% | 68.1% | 95.9% | 75.3% |
| COc1c(C2CC(=O)Nc3c2c(C)nn3-c2nc3ccccc3[nH]2)cc2c(c1OC)OCO2 (stereo unspecified) | 48.2% | 75.8% | 78.5% | 43.4% | 35.6% | 70.9% | 53.3% | 35.8% | 67.6% | 84.1% | 80.2% | 15.1% | 86.5% | 68.4% | 27.1% | 62.1% | 19.8% | 59.8% | 67.1% | 33.3% |
| COc1ccc2c(c1)C(C)Cc1c(ncnc1-n1c(C)nc3ccccc31)N2C (stereo unspecified) | 30.2% | 63.7% | 39.5% | 33.6% | 7.77% (active) | -4.69% (active) | 20.9% | 35.2% | 29.2% | -11.3% (active) | 24.2% | 11% | 58.1% | – | 14.2% | 42.5% | 6.04% (active) | 5.97% (active) | 68.3% | 14.5% |
| Cc1ccc(C(=O)NN2C(=O)CSC2c2ccc(Cl)cc2)cn1 (stereo unspecified) | 84.1% | 82.4% | 119% | 82.2% | 101% | 71.1% | 84.3% | 100% | 107% | 105% | 125% | 89.8% | 140% | 88.8% | 95.2% | 101% | 66.9% | 101% | 110% | 97.8% |
| CCC(C)(c1cc(C(C)(C)C)c(O)c(C(C)(C)C)c1)c1cc(C(C)(C)C)c(O)c(C(C)(C)C)c1 | 96.2% | 100% | 98% | 92.4% | 106% | 92.9% | 86.4% | 93.5% | 99.2% | 107% | 101% | 91.4% | 94% | – | 104% | 95.4% | 96.6% | 105% | 94.8% | 98.5% |
| Cc1nc(/N=C(\N)NC(=O)Nc2ccccc2Cl)sc1C | 42.6% | 68% | 51% | 45% | 12.1% | 64.6% | 18.6% | 47.8% | 57.1% | 12.2% | 13.2% | 13.1% | 53.1% | 50.5% | 4.01% (active) | 60.6% | 12.6% | 0.177% (active) | 69.5% | 24% |
| c1ccc(Cc2nn3cc(-c4ccccc4)nc3s2)cc1 | 97.8% | 117% | 98.4% | 104% | 102% | 109% | 80.1% | 91.3% | 86.3% | 118% | 99% | 93.8% | 111% | 109% | 129% | 98% | 97.8% | 106% | 108% | 90.3% |
| COc1ccc(/C=C/c2c(C(=O)/C=C/c3ccc(C(F)(F)F)cc3)c(C)nc3ccccc23)cc1 | -23% (active) | -38.3% (active) | 6.19% (active) | -1.82% (active) | -58.9% (active) | -64.3% (active) | -0.88% (active) | 65.4% | -72.5% (active) | -28.4% (active) | -81% (active) | 8.15% (active) | -46.7% (active) | -20.2% (active) | -83.9% (active) | 14.6% | -49.3% (active) | -76.2% (active) | -38% (active) | -15% (active) |
| COC(=O)CCC/C=C\C[C@H]1C=CC(=O)/C1=C/C[C@@H](O)CCc1cccc(C(F)(F)F)c1 | -13.7% (active) | -48.4% (active) | -14.3% (active) | -47.3% (active) | -41.8% (active) | -37.1% (active) | -75.1% (active) | -24.2% (active) | -61.1% (active) | -49.3% (active) | 2.5% (active) | 1.71% (active) | 58.4% | – | -73.5% (active) | -2.42% (active) | -21.1% (active) | -14.1% (active) | -6.49% (active) | -32.4% (active) |
| COC1=C(C)C(=O)c2c(c(CCCl)c3n2CCC3OC(C)=O)C1=O (stereo unspecified) | -12% (active) | -14.9% (active) | -14.8% (active) | -22.4% (active) | -14.3% (active) | 56.4% | -56.9% (active) | 1.27% (active) | -32.4% (active) | -60% (active) | -9.56% (active) | 12.7% | -64.3% (active) | – | -54.3% (active) | 10.4% | -11.7% (active) | -41.7% (active) | -50.2% (active) | -46.3% (active) |
